Only some compounds are listed: those with a hit (about 7.3% of all), similar ones and a draw of the others.
FMDV antiviral – High Throughput Screening for Foot and Mouth Disease Virus Antivirals; 410,000 compounds, 1.2% hits; AID 1159524, 2015; Potency, µM (series often up to 57.9 µM), usual class: inhibitors; FMDV antiviral cell-based qHTS; calls by dose curve; tested in HEK293T cells; further: read-out not given here; nearly all actives have a fitted effect of over 45% in size
HCMV antiviral – qHTS Assay for inhibitors of the human cytomegalovirus (HCMV). HFF cells, HCMV-luciferase reporter, 72 h; stronger effect = lower value. activity change, negative = inhibition, % at 57.5 µM. 410,000 compounds, 4.5% hits; in the data active means activity change below about -60%; inconclusive means no clear call, values can overlap the other calls; inactive means above about -39%
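Luciferase read-out from HCMV-luciferase-infected HFFs (MOI 1 PFU/cell) 72 h post infection at 37C; compounds added after 16 h cell attachment; activity normalized between buffer-only basal and Salinomycin (10uM) inhibitor controls.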
Vaccinia Venus – qHTS for Stage-Specific Inhibitors of Vaccinia Orthopoxvirus: Venus Reporter Primary qHTS; Vaccinia virus Venus reporter expression, fluorescence; Potency, µM (top dose mostly 36.5 µM), most hits filed as inhibitors; 330,000 compounds, 0.46% hits; AID 720580, 2013; calls by dose curve; tested in A549 cells; further: nearly all actives have a fitted effect of over 30% in size
Vaccinia mCherry – qHTS for Stage-Specific Inhibitors of Vaccinia Orthopoxvirus: mCherry Reporter Primary qHTS | AID 720579, 2013 | 310,000 compounds, 0.63% hits | Potency, µM (doses to about 36.5 µM), most hits filed as inhibitors | Vaccinia virus mCherry reporter infection, fluorescence; calls by dose curve; tested in A549 cells; further: nearly all actives have a fitted effect of over 35% in size
HCV inh – qHTS Assay for Inhibitors of Hepatitis C Virus (HCV); Potency, µM (top dose mostly 41.8 µM), hits mostly inhibitors; 340,000 compounds, 3.4% hits; Huh7.5.1 HCVcc-Cre infection, luciferase reporter, 44 h; active means well fitted inhibition curve with a large enough effect; inconclusive means small, poorly fitted or top-dose-only effect, or another doubt; inactive means no such curve, though single readings can be large or run the other way
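Compounds are dispensed onto cells plated 4 h earlier at 1,000 per well, with HCVcc-Cre virus (about 0.5 moi) added next. Following 44 h of culture, luminescent signal is measured for 15 sec after 15 min with substrate at room temperature.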
Numbers stand for hits; n = inactive; u = inconclusive; x = not tested or not shown; [ ] = dose if it differs, or a comment.

SMILES	FMDV antiviral	HCMV antiviral	Vaccinia Venus	Vaccinia mCherry	HCV inh
CCOC(=O)c1cc(C)n(CC2CCC(C(=O)Nc3cccc(C(C)=O)c3)CC2)c1C (configuration not stated)	n	n	n	n	x
CCOC(=O)c1ccc(NC(=O)C2CCN(C(=O)c3ccc(OC)c(OC)c3)CC2)cc1	u	n	u	x	10µM
CCCC(=O)NCC(c1cccs1)S(=O)(=O)c1ccc(Cl)cc1 (configuration not stated)	n	-103	n	n	n
Cc1nn2cc(-c3ccc(N)cc3)nc2s1	n	n	n	n	n
CC1=NN(Cc2ccccc2)C(=O)C1C(c1ccc(Cl)cc1)C(C#N)C#N (configuration not stated)	28.2µM	n	n	n	n
Cc1ccc(S(=O)(=O)CCC(=O)OCC(=O)NC(=O)c2ccccc2)cc1	n	n	n	n	n
CCOc1ccc(C(=O)NC(=S)Nc2cccc(S(=O)(=O)NC3=NCCC3)c2)cc1	n	n	u	n	14µM
O=C(c1nc2ncccn2n1)N1CCOc2ccc(C(O)C(c3ccccc3)c3ccccc3)cc2C1 (configuration not stated)	n	x	n	n	x
COc1ccc(C(=O)N2CCN(c3ccccn3)CC2)cc1	n	n	x	x	n
Oc1ccccc1C=NN=C1c2ccccc2-c2ccccc21	n	n	n	n	8.91µM
CC(C)c1ccc(NC(=O)Nc2nc(C(N)c3ccccc3Cl)cs2)cc1 (configuration not stated)	u	-70	n	n	x
O=S(=O)(c1ccc(Cl)c(NC(=S)N/N=C/c2ccc(O)cc2)c1)N1CCOCC1	u	-83	u	u	u
O=C(CCCN1C(=O)/C(=C\c2ccccc2)SC1=S)Nc1cccc(C(=O)O)c1	n	n	n	n	n
C=CCN1C(=O)c2ccc(C(=O)N3CCN(S(=O)(=O)c4cccc(Cl)c4)CC3)cc2C1=O	n	-76	n	n	n
O=S(=O)(c1ccc(Nc2ccc(-c3ccc4c(c3)OCCO4)nn2)cc1)N1CCCC1	x	n	u	n	u
Cc1ccn2c(Nc3ccccc3C)c(-c3ccccn3)nc2c1	u	-81	u	7.9µM	4µM
CCOC(=O)N1CCC(NC(=O)C2CCCN(Cc3nc(-c4cccc(Cl)c4)oc3C)C2)CC1 (configuration not stated)	14.1µM	-66.6	u	u	5.62µM
CC(=NNC(N)=S)c1ccc2cc3c(cc2c1)OCO3	n	n	2µM	u	x
COc1ccc(C)cc1S(=O)(=O)N1CCN(C(=O)c2ncoc2-c2ccc(C)cc2)CC1	n	-69.7	n	n	n
COc1ccccc1NC(=O)C1=C(C)Nc2nc(SCc3ccc(Cl)cc3)nn2C1c1ccccc1Cl (configuration not stated)	n	n	n	n	x
COc1cc(=O)n2c(c1C(=O)NCc1ccsc1)CCN(Cc1nc3ccccc3[nH]1)CC2	n	x	n	n	x
[O-][n+]1c2ccccc2c2n1CCN1CCOC21c1ccc(Cl)cc1 (configuration not stated)	n	n	n	u	u
Cc1ccc(NC(=O)CSc2n[nH]c(-c3ccccn3)n2)cc1	n	n	u	10µM	u
O=C(/C=C/c1ccco1)OCC(=O)c1ccc(OC(F)F)cc1	n	n	x	x	n
COc1ccccc1/C=C/c1ccnc2ccccc12	x	x	n	n	x
SMILES	FMDV antiviral	HCMV antiviral	Vaccinia Venus	Vaccinia mCherry	HCV inh
COc1ccc2c(c1)C=C/C2=C/c1ccc(N(C)C)cc1	x	x	n	n	x
O=C(Cc1cccnc1)N1CC(=O)N2[C@@H](CO)[C@H](c3ccc(Br)cc3)[C@@H]2C1	x	n	x	x	x
COc1cc(C2CC(=O)C3=C(C2)Nc2ncnn2C3c2cccs2)cc(OC)c1OC (configuration not stated)	n	n	n	n	n
C#CCOCCOCCOCCNc1nc(N2CCOCC2)nc(N2CCN(C(=O)CCCCCCCCCCNC(=O)Cn3cc(CCCCCN)nn3)CC2)n1	n	n	n	n	n
COc1ccc(CNC(=O)c2ccc(NC(=O)N3CCSc4ncccc43)cc2)c(OC)c1	n	n	n	n	x
COc1ccc(/C=C/C(=O)N(C)CC(=O)Nc2cccc(F)c2)cc1S(=O)(=O)N1CCCCC1	n	n	u	n	u
O=C(Nc1ccc([N+](=O)[O-])cc1)C1CC1(c1ccccc1)c1ccccc1 (configuration not stated)	n	n	n	n	u
Cc1nc2ccccn2c1/C(O)=C1\C(=O)C(=O)N(CCN2CCOCC2)C1c1cccnc1 (configuration not stated)	n	n	n	x	1µM
CCN(CC)c1ccc(C(=O)OCc2cc(=O)oc3cc(O)ccc23)cc1	u	-104	n	u	22µM
CCOC(=O)c1c(N)sc2c(OCC)c(Br)ccc12	x	n	n	n	10µM
O=C(NCC1CCC2(CCN(Cc3cccn3-c3ccc(Cl)cn3)CC2)O1)c1ccccc1 (configuration not stated)	n	x	n	n	x
COc1ccc(S(=O)(=O)N2CCC(O)(c3ccc(Cl)cc3)CC2)cc1OC	u	-72.8	n	n	n
Cc1ccc(S(=O)(=O)N/N=C\c2ccc([N+](=O)[O-])o2)cc1	n	u	n	n	13µM
COc1ccc(Cn2nnnc2C(c2ccccc2Cl)N2CCN(C)CC2)cc1 (configuration not stated)	n	-63	n	x	n
COc1ccc(-n2nnnc2C2CCN(S(=O)(=O)c3cc(Cl)ccc3OC)CC2)cc1	u	-78.2	u	n	x
C[C@H](CO)N1C[C@H](C)[C@@H](CN(C)S(=O)(=O)c2cccs2)Oc2ccc(NC(=O)Nc3ccccc3)cc2C1=O	n	-65.0	n	n	n
Cc1cccc(C)c1OCc1cc(C(=O)N2CCC(c3ccncc3)CC2)no1	n	u	n	n	7.9µM
Fc1ccc(Nc2c(-c3ccccn3)nc3ccc(Cl)cn23)cc1	n	n	n	n	x
Cc1ccc(-c2nc3ccc(C)cn3c2Cc2ccccn2)cc1	n	n	n	n	x
O=[N+]([O-])c1ccc(NN=C(Oc2ccccc2)c2ccc([N+](=O)[O-])cc2)cc1	n	-70	n	n	x
COc1ccc(Nc2cc3c(cn2)ncn3Cc2ccccc2)cn1	x	n	x	x	x
C#CCN1CC(COc2ccccc2)OCCS1(=O)=O (configuration not stated)	x	n	x	x	x
CC(=O)N1Cc2ccccc2C(C)CC12CCCC2 (configuration not stated)	25µM	n	n	n	u
O=C(CNC(=O)C1CCCCC1)OCc1ccccc1	x	x	n	n	x
CC1CCN(S(=O)(=O)c2ccc(NC(=O)c3ccccc3F)cc2)CC1	n	-61.9	n	n	u
Cc1cc[n+](C2CCCCC2)c2ccccc12	x	x	n	n	x
CCC(=O)N1CCc2cc(S(=O)(=O)NCCC(=O)N3CCN(c4ccccc4)CC3)ccc21	n	n	x	x	n
Cc1ccc(NC(=O)c2ccncc2)cc1S(=O)(=O)N(C)C	n	n	n	n	n
CC(=O)c1ccccc1NS(=O)(=O)c1cc2c(cc1C)NC(=O)CO2	n	n	n	n	x

Compound activity (PubChem BioAssay)
